The campaign covered roughly 5,500 compounds. About 2,000 (36%) were called active. Not shown: some 18% with an inconclusive outcome. No stated cut-off is given here; in the data, active means normalized growth mostly below about 0.91 (no sharp cut-off); inconclusive means no clear call, values can overlap the other calls; inactive means mostly above about 0.92. Some of the results follow.
Assay: chemical genetic growth profiling, strain panel (AID 1159580);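 further: tested at 20 µM; growth read once vehicle control cultures reached saturation at 30 °C; 1 = growth at the plate median or of vehicle wells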
Conditions: growth OD

Measured: normalized growth

ClC(Cl)=C(c1ccc(Cl)cc1)c1ccc(Cl)cc1
inactive: S. cerevisiae deletion strains, locus YJR075W, strain HOC1, stronger effect = lower value 0.947 | S. cerevisiae deletion strains, locus YKL009W, strain mrt4, stronger effect = lower value 0.995 | S. cerevisiae deletion strains, locus YKL085W, strain MDH1 (second series), stronger effect = lower value 0.931 | S. cerevisiae deletion strains, locus YKL085W, strain MDH1, stronger effect = lower value 0.931 | S. cerevisiae deletion strains, locus YKL160W, strain elf1, stronger effect = lower value 0.998 | S. cerevisiae deletion strains, locus YKL190W, strain CNB1, stronger effect = lower value 0.966 | S. cerevisiae deletion strains, locus YKR001C, strain vps1, stronger effect = lower value 0.949 | S. cerevisiae deletion strains, locus YKR026C, strain gcn3, stronger effect = lower value 1 | S. cerevisiae deletion strains, locus YKR091W, strain srl3, stronger effect = lower value 0.985 | S. cerevisiae deletion strains, locus YLL001W, strain dnm1, stronger effect = lower value 0.996 | S. cerevisiae deletion strains, locus YLL026W, stronger effect = lower value 0.993 | S. cerevisiae deletion strains, locus YLL041C, strain sdh2, stronger effect = lower value 0.991 | S. cerevisiae deletion strains, locus YLR027C, strain aat2, stronger effect = lower value 1.01 | S. cerevisiae deletion strains, locus YLR058C, strain SHM2, stronger effect = lower value 0.962 | S. cerevisiae deletion strains, locus YLR102C, strain apc9, stronger effect = lower value 0.954 | S. cerevisiae deletion strains, locus YLR113W, strain HOG1, stronger effect = lower value 0.979 | S. cerevisiae deletion strains, locus YLR221C, strain rsa3, stronger effect = lower value 0.994 | S. cerevisiae deletion strains, locus YLR258W, strain gsy2, stronger effect = lower value 0.985 | S. cerevisiae deletion strains, locus YLR262C, strain YPT6 (second series), stronger effect = lower value 1.04 | S. cerevisiae deletion strains, locus YLR262C, strain YPT6, stronger effect = lower value 0.652 | S. cerevisiae deletion strains, locus YLR268W, strain sec22, stronger effect = lower value 0.969 | S. cerevisiae deletion strains, locus YLR320W, strain mms22, stronger effect = lower value 0.967 | S. cerevisiae deletion strains, locus YLR330W, strain CHS5, stronger effect = lower value 0.962 | S. cerevisiae deletion strains, locus YLR342W, strain FKS1 (second series), stronger effect = lower value 0.879 | S. cerevisiae deletion strains, locus YLR342W, strain FKS1, stronger effect = lower value 0.983 | S. cerevisiae deletion strains, locus YLR357W, strain rsc2, stronger effect = lower value 1 | S. cerevisiae deletion strains, locus YLR370C, strain arc18, stronger effect = lower value 0.996 | S. cerevisiae deletion strains, locus YLR371W, strain rom2, stronger effect = lower value 0.953 | S. cerevisiae deletion strains, locus YLR384C, strain iki3, stronger effect = lower value 0.987 | S. cerevisiae deletion strains, locus YLR418C, strain cdc73, stronger effect = lower value 0.905 | S. cerevisiae deletion strains, locus YML016C, strain PPZ1, stronger effect = lower value 0.946 | S. cerevisiae deletion strains, locus YML032C, strain rad52, stronger effect = lower value 0.949 | S. cerevisiae deletion strains, locus YML120C, strain ndi1, stronger effect = lower value 0.988 | S. cerevisiae deletion strains, locus YML124C, strain tub3, stronger effect = lower value 0.942 | S. cerevisiae deletion strains, locus YMR058W, strain fet3, stronger effect = lower value 0.996 | S. cerevisiae deletion strains, locus YMR078C, strain ctf18, stronger effect = lower value 0.925 | S. cerevisiae deletion strains, locus YMR125W, strain sto1, stronger effect = lower value 0.988 | S. cerevisiae deletion strains, locus YMR129W, stronger effect = lower value 0.997 | S. cerevisiae deletion strains, locus YMR205C, strain PFK2, stronger effect = lower value 0.959 | S. cerevisiae deletion strains, locus YMR223W, strain ubp8, stronger effect = lower value 0.964 | S. cerevisiae deletion strains, locus YMR231W, strain pep5, stronger effect = lower value 0.999 | S. cerevisiae deletion strains, locus YMR263W, strain SAP30, stronger effect = lower value 0.96 | S. cerevisiae deletion strains, locus YMR307W, strain GAS1, stronger effect = lower value 0.978 | S. cerevisiae deletion strains, locus YNL067W, strain RPL9B, stronger effect = lower value 0.974 | S. cerevisiae deletion strains, locus YNL071W, strain lat1, stronger effect = lower value 1 | S. cerevisiae deletion strains, locus YNL128W, strain TEP1, stronger effect = lower value 0.973 | S. cerevisiae deletion strains, locus YNL153C, strain GIM3, stronger effect = lower value 0.98 | S. cerevisiae deletion strains, locus YNL183C, strain NPR1, stronger effect = lower value 0.986 | S. cerevisiae deletion strains, locus YNL209W, strain ssb2, stronger effect = lower value 0.994 | S. cerevisiae deletion strains, locus YNL233W, strain BNI4, stronger effect = lower value 0.981 | S. cerevisiae deletion strains, locus YNL248C, strain rpa49, stronger effect = lower value 0.993 | S. cerevisiae deletion strains, locus YNL250W, strain rad50, stronger effect = lower value 0.917 | S. cerevisiae deletion strains, locus YNL271C, strain bni1, stronger effect = lower value 0.957 | S. cerevisiae deletion strains, locus YNL298W, strain CLA4, stronger effect = lower value 0.953 | S. cerevisiae deletion strains, locus YNL322C, strain KRE1 (second series), stronger effect = lower value 0.989 | S. cerevisiae deletion strains, locus YNL322C, strain KRE1, stronger effect = lower value 0.963 | S. cerevisiae deletion strains, locus YNR049C, strain mso1, stronger effect = lower value 0.994 | S. cerevisiae deletion strains, locus YNR052C, strain pop2, stronger effect = lower value 0.954 | S. cerevisiae deletion strains, locus YOL006C, strain TOP1, stronger effect = lower value 1.01 | S. cerevisiae deletion strains, locus YOL012C, strain htz1 0.487 | S. cerevisiae deletion strains, locus YOL147C, strain pex11, stronger effect = lower value 0.946 | S. cerevisiae deletion strains, locus YOR001W, strain rrp6, stronger effect = lower value 0.989 | S. cerevisiae deletion strains, locus YOR061W, strain CKA2, stronger effect = lower value 0.957 | S. cerevisiae deletion strains, locus YOR069W, strain VPS5, stronger effect = lower value 0.955 | S. cerevisiae deletion strains, locus YOR070C, strain gyp1, stronger effect = lower value 1 | S. cerevisiae deletion strains, locus YOR080W, strain dia2, stronger effect = lower value 0.988 | S. cerevisiae deletion strains, locus YOR083W, strain WHI5, stronger effect = lower value 0.994 | S. cerevisiae deletion strains, locus YOR106W, strain vam3, stronger effect = lower value 1 | S. cerevisiae deletion strains, locus YOR136W, strain idh2, stronger effect = lower value 0.96 | S. cerevisiae deletion strains, locus YOR144C, strain elg1, stronger effect = lower value 0.952 | S. cerevisiae deletion strains, locus YOR184W, strain ser1, stronger effect = lower value 0.954 | S. cerevisiae deletion strains, locus YOR231W, strain MKK1, stronger effect = lower value 1.04 | S. cerevisiae deletion strains, locus YOR265W, strain rbl2, stronger effect = lower value 0.992 | S. cerevisiae deletion strains, locus YOR270C, strain vph1, stronger effect = lower value 0.978 | S. cerevisiae deletion strains, locus YOR290C, strain snf2, stronger effect = lower value 0.99 | S. cerevisiae deletion strains, locus YOR316C, strain cot1, stronger effect = lower value 0.945 | S. cerevisiae deletion strains, locus YPL051W, strain arl3, stronger effect = lower value 0.989 | S. cerevisiae deletion strains, locus YPL055C, strain LGE1, stronger effect = lower value 0.983 | S. cerevisiae deletion strains, locus YPL078C, strain atp4, stronger effect = lower value 0.991 | S. cerevisiae deletion strains, locus YPL106C, strain sse1, stronger effect = lower value 0.991 | S. cerevisiae deletion strains, locus YPL240C, strain hsp82, stronger effect = lower value 0.989 | S. cerevisiae deletion strains, locus YPL241C, strain CIN2, stronger effect = lower value 0.973 | S. cerevisiae deletion strains, locus YPL256C, strain CLN2, stronger effect = lower value 1.05 | S. cerevisiae deletion strains, locus YPR119W, strain clb2, stronger effect = lower value 0.932 | S. cerevisiae deletion strains, locus YPR141C, strain kar3, stronger effect = lower value 0.93 | S. cerevisiae deletion strains, locus YPR163C, strain tif3, stronger effect = lower value 0.952 | S. cerevisiae deletion strains, locus YPR167C, strain met16, stronger effect = lower value 0.942 | S. cerevisiae deletion strains, strain wtn01, stronger effect = lower value 0.936 | S. cerevisiae strains, strain wild type, stronger effect = lower value 0.958
active: S. cerevisiae deletion strains, locus YKL068W, stronger effect = lower value 0.94 | S. cerevisiae deletion strains, locus YLR039C, strain RIC1, stronger effect = lower value 0.637 | S. cerevisiae deletion strains, locus YNL307C, strain MCK1, stronger effect = lower value 0.841
